# Source: PubChem BioAssay AID1671463 (Sanford-Burnham Center for Chemical Genomics, 2021)
# Out of some 370,000 compounds screened, about 520 (0.14%) were called active. Rule as the data show it: active = activation above about 40%; inactive = the rest. The sample as a whole holds a higher share of actives than the screen did.
# Molecular target: Atrial natriuretic peptide receptor 1 (Homo sapiens) (UniProt P16066)
# Test: GC-A stimulated cGMP production enhancers – HEK293 GC-A cells, cGMP TR-FRET, EC30 ANP, primary screen (AID 1671463)
# Settings: at 10 µM, stronger effect = higher value, 0% at EC30 ANP, 100% saturating ANP
# Atrial natriuretic peptide receptor 1 (Homo sapiens), sequence (P16066 whole entry, looked up): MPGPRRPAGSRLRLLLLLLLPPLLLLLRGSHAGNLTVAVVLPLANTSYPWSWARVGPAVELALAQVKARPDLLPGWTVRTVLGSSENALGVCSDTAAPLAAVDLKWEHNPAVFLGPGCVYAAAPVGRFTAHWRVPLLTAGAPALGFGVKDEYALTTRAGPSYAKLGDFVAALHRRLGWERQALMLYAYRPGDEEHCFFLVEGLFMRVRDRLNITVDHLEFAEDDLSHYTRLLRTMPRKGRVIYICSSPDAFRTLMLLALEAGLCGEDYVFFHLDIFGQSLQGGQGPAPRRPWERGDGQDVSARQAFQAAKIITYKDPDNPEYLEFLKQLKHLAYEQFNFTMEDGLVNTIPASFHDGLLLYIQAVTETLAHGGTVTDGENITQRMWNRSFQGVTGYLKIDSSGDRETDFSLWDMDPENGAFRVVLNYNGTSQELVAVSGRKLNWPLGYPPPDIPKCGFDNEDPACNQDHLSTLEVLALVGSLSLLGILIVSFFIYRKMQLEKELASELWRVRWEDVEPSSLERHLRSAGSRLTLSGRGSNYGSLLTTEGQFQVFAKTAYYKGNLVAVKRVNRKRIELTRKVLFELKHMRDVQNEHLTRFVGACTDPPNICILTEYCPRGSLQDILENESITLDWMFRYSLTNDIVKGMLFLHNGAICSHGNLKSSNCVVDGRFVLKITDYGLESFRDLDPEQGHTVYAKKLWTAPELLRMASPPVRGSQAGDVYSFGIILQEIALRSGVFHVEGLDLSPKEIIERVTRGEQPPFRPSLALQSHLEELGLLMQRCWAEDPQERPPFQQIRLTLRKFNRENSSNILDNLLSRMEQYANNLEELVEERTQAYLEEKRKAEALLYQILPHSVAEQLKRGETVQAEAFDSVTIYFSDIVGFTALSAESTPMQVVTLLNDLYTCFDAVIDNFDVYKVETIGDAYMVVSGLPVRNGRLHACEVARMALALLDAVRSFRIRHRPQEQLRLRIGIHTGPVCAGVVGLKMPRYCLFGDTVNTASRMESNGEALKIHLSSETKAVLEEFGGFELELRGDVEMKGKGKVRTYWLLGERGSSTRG
row,Compound,activation
1,COc1cc(/C=C2/C(=O)ON=C2C)ccc1OCc1cccc(F)c1,52.6% (active)
2,COc1ccccc1-n1nnnc1S(=O)(=O)Cc1ccc(Cl)cc1,0.71% (inactive)
3,O=C(CSc1nnc(-c2ccncc2)o1)NCc1ccc(Cl)cc1,-2.38% (inactive)
4,C#CCCN([C@H](C(=O)OC)C(C)C)S(=O)(=O)c1ccc(F)cc1Br,-5.17% (inactive)
5,C=CCOc1ccc(/C=N/n2cncn2)cc1OC,7.58% (inactive)
6,CSCCC(Nc1ccc(S(=O)(=O)N2CCOCC2)cc1[N+](=O)[O-])C(=O)OCC(=O)N(C(C)C)C(C)C (centres undefined),3.61% (inactive)
7,O=C1CCC(=O)N1CCOP1(=O)COc2ccccc2OC1,1.8% (inactive)
8,CN(CC(=O)Nc1c(Cl)cccc1Cl)C(=O)c1ccncc1,3.63% (inactive)
9,O=c1[nH]c2c(c(=O)n1-c1ccccc1)CCO2,-0.17% (inactive)
10,Cc1ccc(S(=O)(=O)N2CCOCC2)cc1NC(=O)CSc1nnc(N)s1,-4.98% (inactive)
11,COc1ccc(CCNC(=O)CSc2nc3c([nH]2)c(=O)n(C)c(=O)n3C)cc1,-1.99% (inactive)
12,Cc1oc2cc3oc(=O)ccc3cc2c1C,-1.91% (inactive)
13,CC(NC(=O)COc1ccc(-c2ccccc2)cc1)C1CCCO1 (centres undefined),3.26% (inactive)
14,CCC(=O)Nc1ccc(Nc2nc(Cl)nc(Nc3ccc(NC(=O)CC)cc3)n2)cc1,41.8% (active)
15,O=C(Nc1ccon1)c1nc[nH]c1C(=O)NCc1ccccc1,-0.12% (inactive)
16,O=c1c2ccccc2c(-c2ccc(Br)cc2)nn1Cc1ccccc1,1.66% (inactive)
17,Cc1nn(Cc2ccccc2)c(C)c1C(=O)N1CCN(CC(=O)Nc2ccccc2Cl)CC1,4.37% (inactive)
18,COc1cc(NC(=O)c2ccc(CNc3c(N4CCCC4)c(=O)c3=O)cc2)cc(OC)c1OC,-2.1% (inactive)
19,Cc1cc(C)c(C#N)c(SCS(=O)c2ccc(C(C)(C)C)cc2)n1 (centres undefined),4.18% (inactive)
20,Cc1cc(C)nc(S/C=C/C(=O)c2ccccc2)n1,43.5% (active)
21,Cc1nc(N2CCCC2C(=O)O)c2oc3ccccc3c2n1 (centres undefined),-1.86% (inactive)
22,COC(=O)c1c(NC(=O)COc2ccc(Cl)cc2Cl)sc2c1CC(C)(C)NC2(C)C,6% (inactive)
23,Cc1cccc(Cn2c(N3CCN(c4ccccc4)CC3)nc3c2c(=O)n(C)c(=O)n3C)c1,-29% (inactive)
24,CC(=O)OCCN1CCCC12CCC(c1ccccc1)CC2 (centres undefined),4.33% (inactive)

row,Compound,activation
1,COc1ccc(C2OC(=O)CC2C(=O)NC(C)C)cc1 (centres undefined),-0.27% (inactive)
2,CCc1nc2c(OCc3cccc(OC)c3)cccn2c1N(C)C(=O)C(C)C,-2.25% (inactive)
3,CC[n+]1cc(C)ccc1/C=C/c1ccc(N(C)C)cc1,-28.2% (inactive)
4,C#CCN([C@H](C(=O)OC)C(C)CC)S(=O)(=O)c1ccccc1Br (some centres undefined),-4.19% (inactive)
5,CC(=O)c1c(C)[nH]c(=S)c(C#N)c1-c1ccc(F)cc1,5.29% (inactive)
6,CC(C)c1cc(C(=O)O)on1,-0.6% (inactive)
7,CCc1ccc(Oc2coc3cc(O)ccc3c2=O)cc1,9.73% (inactive)
8,CC[C@H](C)[C@@H](C(=O)N1CCNCC1)n1cc([C@@H](N)Cc2ccc(O)cc2)nn1,-0.45% (inactive)
9,CCOc1ccccc1N1CCN(C(=S)Nc2ccc(S(N)(=O)=O)cc2)CC1,2.84% (inactive)
10,O=C(c1ccc(CS(=O)Cc2ccccc2Cl)o1)N1CCN(c2ccccc2)CC1 (centres undefined),-8.64% (inactive)
11,CN(C)CCCn1c(SCCN2C(=O)c3ccccc3C2=O)nc2ccccc2c1=O,-1.16% (inactive)
12,Cc1cccc(NC(=O)C2CCCN2S(=O)(=O)c2ccc(F)cc2)c1C (centres undefined),0.56% (inactive)
13,Cc1ccc(S(=O)(=O)CC(=O)NC(C)c2ccccc2)cc1 (centres undefined),4.14% (inactive)
14,CC(=O)NC(c1cccs1)c1cc(Br)c2cccnc2c1O (centres undefined),-1.9% (inactive)
15,CC(=O)Nc1cc(-c2ccccc2N(C)C)cn2c(-c3ccc(F)c(Cl)c3)cnc12,3.6% (inactive)
16,COc1ccc(N(CC(=O)NCC2CCCO2)C(=O)CCC(=O)Nc2nccs2)c(OC)c1 (centres undefined),4.75% (inactive)
17,CC(C)Oc1ccc(S(=O)(=O)N2CCOCC2)cc1NC(=O)C1CCCC1,0% (inactive)
18,COc1cc2c(cc1OC)/C(=C/C(=O)c1ccc(NC(C)=O)cc1)NCC2,6.02% (inactive)
19,NC(N)=NCCCc1cn(CC(=O)N2CCNCC2)nn1,-2.97% (inactive)
20,COC(=O)Nc1ccc(S(=O)(=O)N2CCN(CCN3C(=O)C4C5C=CC(C5)C4C3=O)CC2)cc1 (centres undefined),-1.89% (inactive)
21,Cn1nc(C(F)(F)F)cc1-c1ccc(/C=C(\C#N)C(=O)c2cccc(C(F)(F)F)c2)s1,25.6% (inactive)
22,CCCn1nnnc1NC(=O)COc1ccc(Cl)cc1C,0.54% (inactive)
23,CCCSc1nsc(N)n1,-1.07% (inactive)
24,COc1ccc(CCNC(=O)COc2ccc3c(c2)OCO3)cc1,-3.12% (inactive)

row,Compound,activation
1,CCNC(=O)N1CCN(S(=O)(=O)c2ccc3c(c2)OCCCO3)CC1,-0.67% (inactive)
2,CC1(C)CC(N(Cc2ccccc2)C(=O)Cc2ccccc2)CCO1 (centres undefined),-16.2% (inactive)
3,COc1ccc2cc(C(=O)O)n(CC(=O)c3ccccc3)c2c1,-0.02% (inactive)
4,O=S(=O)(Nc1ccc(-c2ccc(N3CCOCC3)nn2)cc1)c1cc(Cl)ccc1Cl,0.58% (inactive)
5,CCOc1ccc(-n2cnc3c(=O)[nH]c(N)nc32)cc1,23% (inactive)
6,Cc1nc(Cl)c2oc3ccccc3c2n1,41.1% (active)
7,O=C1C=C(c2ccnc3cc(Cl)ccc23)C[C@@H](c2ccc3c(c2)OCO3)C1,0.61% (inactive)
8,COc1ccc(C(CC(=O)c2ccccc2)S(=O)(=O)c2ccccc2)cc1 (centres undefined),-10.5% (inactive)
9,CCc1c(C)sc(NC(=O)OC)c1C(=O)N1CCOCC1,0.05% (inactive)
10,COc1cc(F)c(C2=CC(=O)CC(C)(C)C2)cc1F,0.01% (inactive)
11,CCOc1ccc2nc(Cl)c(C3CC(c4ccccc4)=NN3C(=O)c3cccs3)cc2c1 (centres undefined),1.83% (inactive)
12,CCOc1ccc(S(=O)(=O)N2CCC(c3ccccc3)CC2)cc1C(=O)O,0.54% (inactive)
13,Cc1cc(=O)n2nc(N3CCC(C(=O)Nc4c(F)c(F)c(F)c(F)c4F)CC3)sc2n1,0.6% (inactive)
14,COc1cc(/C=C2/C(=O)ON=C2C)ccc1OCc1ccccc1F,51.8% (active)
15,COc1ccc(NC(=O)CN(C)C(=O)Cc2coc3cc(C)c(C)cc23)cc1,0.74% (inactive)
16,CCCCOc1ccc(N(CC(=O)NCC2CCCO2)C(=O)CCC(=O)Nc2cc(C)ccn2)cc1 (centres undefined),0.77% (inactive)
17,C=CCN1C(=O)[C@@H](CC(=O)NCCCCc2ccccc2)[C@]2(C(=O)OCC)CCCCC/C=C/12,3.65% (inactive)
18,CCOc1ccccc1NC(=O)C1CCC(CNc2c(N3CCOCC3)c(=O)c2=O)CC1 (centres undefined),0.11% (inactive)
19,Cc1ccc(NS(=O)(=O)c2ccc(-c3coc(C)n3)cc2)c(C)c1,4.2% (inactive)
20,Fc1ccc2c(c1)C(c1cccnc1)=NNC(c1cccs1)=N2,-28.1% (inactive)
21,CN1C[C@]2(C=C3CCCCC3n3c(=O)n(-c4ccccc4)c(=O)n32)N=C1NC(=O)c1ccccc1 (some centres undefined),-1.71% (inactive)
22,CCC(=O)Nc1ccc(-c2ccc(N3CCCCC3)nn2)cc1,1.98% (inactive)
23,CCCCN1C(=S)NC[C@@H]1C(C)CC (some centres undefined),-0.8% (inactive)
24,O=C(CSc1nc2ccccc2n1Cc1ccccc1)NNC(=S)Nc1ccccc1,0.91% (inactive)

row,Compound,activation
1,Cc1ccc(N2C(=O)C3C4C=CC(CC4)C3C2=O)cc1Cl (centres undefined),2.95% (inactive)
2,CCOC(=O)C(=O)N(Cc1ccccc1)c1ccccc1C(=O)Nc1cc(OC)ccc1OC,-11.8% (inactive)
3,Cc1nc(-c2ccc(Cl)cc2)sc1C1(C)CC(c2ccc(Br)cc2)=NO1 (centres undefined),-0.28% (inactive)
4,O=C(O)CCSc1nnc(-c2ccccc2)n1-c1ccccc1,4.68% (inactive)
5,CC1CN/C(=C\C(=O)c2ccc(Br)cc2)C(=O)N1 (centres undefined),45.4% (active)
6,CS(=O)(=O)c1cccc(-c2ccc3nncn3c2)c1,4.9% (inactive)
7,CCOC(=O)CNc1nc(Cl)nc(Nc2ccccc2)n1,-0.38% (inactive)
8,CCc1ccc(Oc2coc3cc(OC(=O)c4cc5ccccc5oc4=O)ccc3c2=O)cc1,-3.3% (inactive)
9,CCCCOc1ccc(NC(=O)[C@@H]2CCCN2C(=O)C2CCN(S(=O)(=O)c3ccc(C)cc3)CC2)cc1,2.31% (inactive)
10,COc1cc(CNc2ncn[nH]2)ccc1OCc1ccccc1C,0.42% (inactive)
11,COc1ccc(C#CCNCc2ccc(OC)cc2OC)cc1,-0.15% (inactive)
12,CCn1c(CSc2nc(C)cc(C)n2)nnc1SCC(N)=O,-2.17% (inactive)
13,O=C(COC(=O)CSc1nnc(-c2ccc(Cl)cc2)o1)Nc1cc(Cl)cc(Cl)c1,60.5% (active)
14,CSCC[C@H](NC(=O)NC1CCCC1)C(=O)O,0.42% (inactive)
15,Cc1cccc(-n2ncc(Cl)c(Cl)c2=O)c1,40.6% (active)
16,Cc1noc(C)c1COc1cccc(C(=O)Nc2cccnc2)c1,-4.16% (inactive)
17,Cc1cc(NC(=O)CS(=O)(=O)c2cn(C)c3ccccc23)no1,1.25% (inactive)
18,CCOC(=O)N1CCN(C(=O)CSc2nnc(-c3c[nH]c4ccccc34)n2CCOC)CC1,-1.3% (inactive)
19,Cc1nc(-c2ccc(Cl)cc2)sc1C(=O)CBr,49.9% (active)
20,O=C(/C=C/Sc1ncn[nH]1)c1ccc(Cl)cc1,64.8% (active)
21,O=C1CCCCC1Sc1ccc(Cl)cc1[N+](=O)[O-] (centres undefined),-7.33% (inactive)
22,Nc1c(-c2cccc(Cl)c2)cnn1-c1cccc([N+](=O)[O-])c1,-2.54% (inactive)
